# Several values for one entry are separate records, joined by “and”; a condition that tells them apart may be missing. Equal entries are not always repeated. Hit rate of the full screen: of about 340,000 compounds, about 5,100 (1.5%) were called active.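 How the source made its calls: active means mean Tm shift, scaled 0 neutral to 100 positive control, at about 1.3% or above, every replicate too (limit read from the data); inconclusive means no clear call, values can overlap the other calls; inactive means the rest.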 This excerpt belongs to a sample that is enriched for actives.
# Biological target: Fibroblast growth factor 22 (Homo sapiens) (UniProt Q9HCT0)
# Assay: FGF22 ligand-induced thermal stabilization – biophysical, thermal shift, single point, FGF22 synaptogenesis inhibitor project, primary screen (AID 651658)
# Conditions: recombinant FGF22 thermal shift, SYPRO orange fluorescence; at 9.99 µM; stronger effect = higher value; percent of sucrose octasulfate shift, DMSO zero
# Fibroblast growth factor 22 (Homo sapiens), sequence (Q9HCT0 whole entry, looked up): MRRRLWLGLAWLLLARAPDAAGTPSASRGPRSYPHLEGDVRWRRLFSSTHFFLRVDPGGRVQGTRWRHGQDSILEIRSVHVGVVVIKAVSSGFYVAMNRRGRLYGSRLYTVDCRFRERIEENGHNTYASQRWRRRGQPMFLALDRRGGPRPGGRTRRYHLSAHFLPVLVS
row,SMILES,"activity (Tm shift, normalised)"
1,Cc1noc(C)c1S(=O)(=O)N(C)C[C@@H]1Oc2ccc(NC(=O)Cn3cnnn3)cc2CC(=O)N([C@@H](C)CO)C[C@@H]1C,-0.13% (inactive)
2,CN(CC(=O)Nc1cccc(F)c1)C(=O)CC1CCCC1,0.042% (inactive)
3,C[C@@H]1CN([C@@H](C)CO)C(=O)c2cc(NC(=O)CCCCCC(=O)Nc3ccccc3N)ccc2O[C@@H](C)CCCCO[C@@H]1CN(C)CC1CCCCC1,-0.209% (inactive)
4,C[C@@H]1CCCCO[C@@H](CN(C)Cc2ccc(C(=O)O)cc2)[C@H](C)CN([C@H](C)CO)C(=O)c2cc(NS(=O)(=O)c3cccs3)ccc2O1,-0.274% (inactive)
5,C[C@@H]1CN([C@H](C)CO)C(=O)c2cc(NS(=O)(=O)c3cccs3)ccc2O[C@@H](C)CCCCO[C@@H]1CN(C)C(=O)c1ccncc1,-0.018% (inactive)
6,CC(=O)c1ccccc1OCc1ccc(C(=O)c2ccccc2)cc1,-0.1% (inactive)
7,COc1ccc(C(=O)COC(=O)CNC(=O)c2cccs2)cc1Br,-0.191% (inactive)
8,CN(C)C(=O)c1ccc(NC(=O)COC(=O)c2cc3c(s2)CCCCC3)cc1,0.188% (inactive)
9,COCC(=O)Nc1ccc2c(c1)C(=O)N(C)[C@@H]1CC[C@H](CC(=O)NCC3CC3)O[C@H]1CO2,0.038% (inactive)
10,Cc1ccc(S(=O)(=O)Nc2ccc3c(c2)C(=O)N([C@H](C)CO)C[C@H](C)[C@@H](CN(C)C(=O)NC(C)C)OCCCC[C@@H](C)O3)cc1,0.879% (inactive)
11,CCCC1(C(=O)OC)NC(c2ccco2)C2C(=O)N(C)C(=O)C21 (configuration not stated),43.8% (active)
12,C[C@@H]1CCCCO[C@@H](CN(C)C(=O)Nc2ccc(C(F)(F)F)cc2)[C@H](C)CN([C@@H](C)CO)C(=O)c2cc(N(C)C)ccc2O1,-1.45% (inactive)
13,Cc1cc(C)n(-c2ccc3nncn3n2)n1,43.4% (active)
14,CCCN1C[C@@H](C)[C@@H](OC)CN(C)C(=O)c2cc(NC(=O)CC(F)(F)F)ccc2OC[C@H]1C,0.002% (inactive)
15,O=C(Nc1ccccc1)c1ccccc1Br,-0.119% (inactive)
16,CCCNC(=O)N(C)C[C@@H]1Oc2ncc(-c3cccc(C#N)c3)cc2C(=O)N([C@@H](C)CO)C[C@H]1C,0.077% (inactive)
17,CC1CN(C(=S)Nc2ccc(Br)cc2Cl)CC(C)O1 (configuration not stated),0.064% (inactive)
18,COc1ccc(CN2CCNC(=O)C2CC(=O)N(C)Cc2ccccn2)cc1OC (configuration not stated),0.398% (inactive)
19,CC(C)NC(=O)N1[C@H](CO)[C@@H]2c3ccccc3N(C(=O)Nc3cccc(Cl)c3)C[C@@H]21,0.043% (inactive)
20,COc1ccc(CN(C)C[C@@H]2OCCCC[C@@H](C)Oc3ccc(NS(=O)(=O)c4ccc(F)cc4)cc3C(=O)N([C@@H](C)CO)C[C@H]2C)cc1,-0.218% (inactive)
21,Cc1noc(C)c1S(=O)(=O)Nc1ccc2c(c1)C(=O)N([C@@H](C)CO)C[C@@H](C)[C@H](CN(C)C(=O)NC(C)C)OCCCC[C@@H](C)O2,-0.227% (inactive)
22,COc1ccc(C(=O)COC(=O)c2c(C)noc2C)cc1Cl,44% (active)
23,O=C(C[C@H]1C[C@H]2c3cc(NC(=O)Nc4ccc(F)cc4)ccc3O[C@H]2[C@H](CO)O1)NCC1CC1,0.011% (inactive)

row,SMILES,"activity (Tm shift, normalised)"
1,O=C(CSc1ccc(-c2ccccc2)nn1)NCC1CCCO1 (configuration not stated),-0.177% (inactive)
2,COc1cccc(-c2ccc3c(c2)O[C@H](CN(C)Cc2ccncc2)[C@H](C)CN([C@H](C)CO)S3(=O)=O)c1,-0.104% (inactive)
3,COCCN(Cc1nc(-c2ccc(C(F)(F)F)cc2)no1)C(C)C,0.251% (inactive)
4,O=C(Nc1cccc2ccccc12)c1[nH]c(-c2ccccc2)c2c1C(=O)N(C1CC1)C2=O,-0.298% (inactive)
5,COC(=O)c1ccc(CN2CCN(CCCc3ccccc3)C(CCO)C2)cc1 (configuration not stated),43.7% (active)
6,CCCNCc1cc(OCC)c(OCC(=O)Nc2ccccc2)cc1Br,44% (active)
7,COc1ccccc1NC(=O)N1[C@H](C#N)[C@H](c2ccccc2)[C@H]1CO,1.69% (active)
8,COc1ccc2c(c1)CCc1cn3ncc(C#N)c3nc1-2,-0.072% (inactive)
9,CCCNC(=O)N(C)C[C@H]1Oc2ncc(-c3ccccc3F)cc2C(=O)N([C@@H](C)CO)C[C@H]1C,0.186% (inactive)
10,O=C(NCCc1c[nH]c2ccccc12)c1cc2ccccc2oc1=O,0.185% (inactive)
11,CCOc1ccc(NC(=O)COc2ccc(C(=O)NC3CCCc4ccccc43)cc2OC)cc1 (configuration not stated),0.171% (inactive)
12,C[C@@H]1CN([C@H](C)CO)C(=O)c2cc(NC(=O)Nc3ccc(C(F)(F)F)cc3)ccc2O[C@@H](C)CCCCO[C@@H]1CN(C)Cc1ccc(C(F)(F)F)cc1,0.296% (inactive)
13,O=C(Nn1cnnc1)c1ccc([N+](=O)[O-])cc1,42.7% (inactive)
14,C[C@H](CO)N1C[C@H](C)[C@H](CN(C)Cc2ccccc2)OCCCC[C@H](C)Oc2ccc(NC(=O)CCC(F)(F)F)cc2C1=O,-0.091% (inactive)
15,O=C(NC[C@@H]1[C@@H](c2ccccc2)[C@H](CO)N1C(=O)Cc1cccnc1)C1CC1,-1.07% (inactive)
16,Cc1cc(C(=O)COC(=O)C2CC2)c(C)n1-c1ccc(F)cc1,0.711% (inactive)
17,O=C(N[C@H]1CC[C@H](CCNS(=O)(=O)c2ccc(F)cc2)O[C@H]1CO)c1cccc(F)c1,-0.051% (inactive)
18,C[C@@H]1CN([C@H](C)CO)C(=O)c2cc(NS(=O)(=O)c3ccccc3)ccc2O[C@@H](C)CCCCO[C@H]1CN(C)S(=O)(=O)c1ccc(Cl)cc1,-0.893% (inactive)
19,Cc1ccccc1NC(=O)NC1(C(=O)N2CCCC2)CCCCC1,43.5% (active)
20,O=C(Nc1ccccc1F)N1C[C@@H]2[C@H](c3ccccc31)[C@@H](CO)N2C(=O)Nc1ccccc1,-0.294% (inactive)
21,O=C(COc1ccc(Cl)cc1)NCc1nnc(SCC(=O)NCC2CCCO2)o1 (configuration not stated),42.9% (active)
22,Cc1nc(Cl)c(C#N)c2c1CCCC2,-0.106% (inactive)
23,O=C(CC(=O)c1cccnc1)c1ccccc1,-0.031% (inactive)

row,SMILES,"activity (Tm shift, normalised)"
1,O=C(NCCc1c[nH]c2ccc(Cl)cc12)c1ccc([N+](=O)[O-])cc1,-0.153% (inactive)
2,CCCN(C)C[C@@H]1OCCCC[C@@H](C)Oc2ccc(NS(=O)(=O)c3c(C)noc3C)cc2C(=O)N([C@H](C)CO)C[C@@H]1C,-0.518% (inactive)
3,CO[C@H]1CN(C)C(=O)c2cc(NC(=O)Nc3ccccc3F)ccc2OC[C@H](C)N(C)C[C@H]1C,-0.052% (inactive)
4,S=C(c1ccc(-c2ccccc2)o1)N1CCCCC1,43.4% (active)
5,CCS(=O)(=O)Nc1ccc2c(c1)C(=O)N(C)[C@H]1CC[C@@H](CC(=O)Nc3ccccc3)O[C@H]1CO2,0.176% (inactive)
6,Cc1ccc(NC(=O)CSc2nnc(CNC(=O)c3ccccc3F)o2)cc1,44% (active)
7,COc1ccccc1N(CC(=O)Nc1ccc(C(F)(F)F)cc1)S(C)(=O)=O,43.3% (active)
8,CN(C)CC(=O)Nc1ccc2c(c1)[C@H]1C[C@H](CC(=O)NCc3ccccn3)O[C@@H](CO)[C@H]1O2,-0.026% (inactive)
9,CNC(=O)C[C@H]1CC[C@H]2[C@H](COc3ccc(NC(=O)c4cccc(F)c4)cc3C(=O)N2C)O1,-0.14% (inactive) and 0.048% (inactive)
10,C/C=C/c1cccc(-c2nc(C(=O)NCCN3CCCCC3)cc3c2[C@@H](CCO)N([S@](=O)C(C)(C)C)C3)c1,0.178% (inactive)
11,CCOc1ccc(CCNC(=O)Nc2ccccc2)cc1OCC,-0.025% (inactive)
12,c1cc(-c2ccc3[nH]ccc3c2)n2ccnc2c1,43.4% (active)
13,COc1cccc(CNC(=O)C[C@H]2CC[C@@H](NC(=O)C3CCC3)[C@@H](CO)O2)c1,-0.144% (inactive)
14,Cc1ccc(S(=O)(=O)N(C)C[C@@H]2OCCCC[C@@H](C)Oc3ccc(NS(=O)(=O)c4ccccc4)cc3C(=O)N([C@H](C)CO)C[C@@H]2C)cc1,-0.059% (inactive)
15,CCS(=O)(=O)N1Cc2cc(C(=O)N(C)C)nc(-c3cccc(-c4ccc(C#N)cc4)c3)c2[C@H]1CCO,-0.41% (inactive)
16,CCNC(=O)C[C@@H]1CC[C@@H](NC(=O)NC2CCCCC2)[C@H](CO)O1,-0.281% (inactive)
17,Cc1nc(SCc2ccc(F)cc2)c([N+](=O)[O-])[nH]1,-0.03% (inactive)
18,C[C@H]1CN([C@@H](C)CO)C(=O)c2cc(-c3cccc(F)c3)cnc2O[C@@H]1CN(C)Cc1cncnc1,0.062% (inactive)
19,O=C1CN(C(=O)COC(=O)/C=C/c2ccc(F)cc2)c2ccccc2N1,0.119% (inactive)
20,O=C(C[C@@H]1CC[C@@H](NC(=O)Nc2ccc(F)cc2)[C@@H](CO)O1)NCCN1CCCC1,-0.38% (inactive)
21,N#Cc1c(NC(=O)CCCl)sc2c1CCCCC2,43% (active)

# Reference: PubChem BioAssay AID651658 (Broad Institute, 2012)
